Assay results as given in PubChem BioAssay AID1159580 (chemical genetic matrix, 2015).
Among all 5,500 compounds or so, about 2,000 (36%) were called active. Another 18% or so got no clear call; they are omitted. This is one part of the list. Unmarked numbers belong to inactive results. Cut-off read from the data, not from the text of the source: active = normalized growth mostly below about 0.91 (no sharp cut-off); inconclusive = no clear call, values can overlap the other calls; inactive = mostly above about 0.92.

Assay: chemical genetic growth profiling, strain panel (AID 1159580);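 note: tested at 20 µM; growth read once vehicle control cultures reached saturation at 30 °C; 1 = growth at the plate median or of vehicle wells; lower values mean less growth of the strain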
Settings: growth OD

COc1ccc2c(c1)CCC(c1ccccc1)=C2c1ccc(OCCN2CCCC2)cc1
normalized growth (S. cerevisiae deletion strains, locus YBR021W, strain FUR4, active compounds read low): 0.239 (active)
normalized growth (S. cerevisiae deletion strains, locus YBR229C, strain ROT2, active compounds read low): 0.946
normalized growth (S. cerevisiae deletion strains, locus YCL029C, strain bik1, active compounds read low): 0.549 (active)
normalized growth (S. cerevisiae deletion strains, locus YDL035C, strain GPR1, active compounds read low): 0.638 (active)
normalized growth (S. cerevisiae deletion strains, locus YDL074C, strain BRE1, active compounds read low): 0.511 (active)
normalized growth (S. cerevisiae deletion strains, locus YDL101C, strain DUN1, active compounds read low): 0.329 (active)
normalized growth (S. cerevisiae deletion strains, locus YDL134C, strain PPH21, active compounds read low): 0.407 (active)
normalized growth (S. cerevisiae deletion strains, locus YDL185W, strain tfp1, active compounds read low): 0.972
normalized growth (S. cerevisiae deletion strains, locus YDL192W, strain arf1, active compounds read low): 0.095 (active)
normalized growth (S. cerevisiae deletion strains, locus YDR101C, strain arx1, active compounds read low): 0.675 (active)
normalized growth (S. cerevisiae deletion strains, locus YDR162C, strain NBP2, active compounds read low): 0.174 (active)
normalized growth (S. cerevisiae deletion strains, locus YDR318W, strain mcm21, active compounds read low): 0.382 (active)
normalized growth (S. cerevisiae deletion strains, locus YDR388W, active compounds read low): 0.181 (active)
normalized growth (S. cerevisiae deletion strains, locus YDR502C, strain sam2, active compounds read low): 0.405 (active)
normalized growth (S. cerevisiae deletion strains, locus YER110C, active compounds read low): 0.863 (active)
normalized growth (S. cerevisiae deletion strains, locus YER155C, strain BEM2, active compounds read low): 0.961
normalized growth (S. cerevisiae deletion strains, locus YER167W, strain BCK2, active compounds read low): 0.85 (active)
normalized growth (S. cerevisiae deletion strains, locus YGL078C, strain dbp3, active compounds read low): 0.973
normalized growth (S. cerevisiae deletion strains, locus YGL086W, strain mad1, active compounds read low): 0.28 (active)
normalized growth (S. cerevisiae deletion strains, locus YGL248W, strain PDE1, active compounds read low): 0.465 (active)
normalized growth (S. cerevisiae deletion strains, locus YGR078C, strain PAC10, active compounds read low): 0.852
normalized growth (S. cerevisiae deletion strains, locus YGR135W, strain pre9, active compounds read low): 0.408 (active)
normalized growth (S. cerevisiae deletion strains, locus YGR252W, strain gcn5, active compounds read low): 0.251 (active)
normalized growth (S. cerevisiae deletion strains, locus YHR079C, strain IRE1 (second series), active compounds read low): 0.617 (active)
normalized growth (S. cerevisiae deletion strains, locus YHR094C, strain hxt1, active compounds read low): 0.714 (active)
normalized growth (S. cerevisiae deletion strains, locus YHR129C, strain ARP1, active compounds read low): 0.674 (active)
normalized growth (S. cerevisiae deletion strains, locus YHR200W, strain rpn10, active compounds read low): 0.706 (active)
normalized growth (S. cerevisiae deletion strains, locus YIL066C, strain RNR3, active compounds read low): 0.553 (active)
normalized growth (S. cerevisiae deletion strains, locus YIL073C, strain SPO22, active compounds read low): 0.3 (active)
normalized growth (S. cerevisiae deletion strains, locus YIL125W, strain kgd1, active compounds read low): 0.987
normalized growth (S. cerevisiae deletion strains, locus YIR030C, strain dcg1, active compounds read low): 0.513 (active)
normalized growth (S. cerevisiae deletion strains, locus YJL095W, strain BCK1, active compounds read low): 0.138 (active)
normalized growth (S. cerevisiae deletion strains, locus YJL134W, strain LCB3, active compounds read low): 1.01
normalized growth (S. cerevisiae deletion strains, locus YJL168C, strain set2, active compounds read low): 0.409 (active)
normalized growth (S. cerevisiae deletion strains, locus YJL187C, strain SWE1 (second series), active compounds read low): 0.367 (active)
normalized growth (S. cerevisiae deletion strains, locus YJR075W, strain HOC1, active compounds read low): 0.593 (active)
normalized growth (S. cerevisiae deletion strains, locus YKL009W, strain mrt4, active compounds read low): 0.925
normalized growth (S. cerevisiae deletion strains, locus YKL068W, active compounds read low): 0.994
normalized growth (S. cerevisiae deletion strains, locus YKL085W, strain MDH1 (second series), active compounds read low): 0.976
normalized growth (S. cerevisiae deletion strains, locus YKL085W, strain MDH1, active compounds read low): 0.976
normalized growth (S. cerevisiae deletion strains, locus YKL190W, strain CNB1, active compounds read low): 0.524 (active)
normalized growth (S. cerevisiae deletion strains, locus YKR001C, strain vps1, active compounds read low): 0.0705 (active)
normalized growth (S. cerevisiae deletion strains, locus YLR039C, strain RIC1, active compounds read low): 1.37 [resistant] (active)
normalized growth (S. cerevisiae deletion strains, locus YLR058C, strain SHM2, active compounds read low): 0.446 (active)
normalized growth (S. cerevisiae deletion strains, locus YLR102C, strain apc9, active compounds read low): 0.683 (active)
normalized growth (S. cerevisiae deletion strains, locus YLR262C, strain YPT6, active compounds read low): 1.16
normalized growth (S. cerevisiae deletion strains, locus YLR268W, strain sec22, active compounds read low): 0.415 (active)
normalized growth (S. cerevisiae deletion strains, locus YLR342W, strain FKS1 (second series), active compounds read low): 0.348 (active)
normalized growth (S. cerevisiae deletion strains, locus YLR371W, strain rom2, active compounds read low): 0.355 (active)
normalized growth (S. cerevisiae deletion strains, locus YLR418C, strain cdc73, active compounds read low): 0.295 (active)
normalized growth (S. cerevisiae deletion strains, locus YML016C, strain PPZ1, active compounds read low): 0.491 (active)
normalized growth (S. cerevisiae deletion strains, locus YML032C, strain rad52, active compounds read low): 0.492 (active)
normalized growth (S. cerevisiae deletion strains, locus YML124C, strain tub3, active compounds read low): 0.672 (active)
normalized growth (S. cerevisiae deletion strains, locus YMR078C, strain ctf18, active compounds read low): 0.979
normalized growth (S. cerevisiae deletion strains, locus YMR223W, strain ubp8, active compounds read low): 0.478 (active)
normalized growth (S. cerevisiae deletion strains, locus YMR307W, strain GAS1, active compounds read low): 0.764
normalized growth (S. cerevisiae deletion strains, locus YNL067W, strain RPL9B, active compounds read low): 0.825 (active)
normalized growth (S. cerevisiae deletion strains, locus YNL233W, strain BNI4, active compounds read low): 0.423 (active)
normalized growth (S. cerevisiae deletion strains, locus YNL250W, strain rad50, active compounds read low): 0.953
normalized growth (S. cerevisiae deletion strains, locus YNL271C, strain bni1, active compounds read low): 0.992
normalized growth (S. cerevisiae deletion strains, locus YNL298W, strain CLA4, active compounds read low): 0.957
normalized growth (S. cerevisiae deletion strains, locus YNL307C, strain MCK1, active compounds read low): 0.258 (active)
normalized growth (S. cerevisiae deletion strains, locus YNL322C, strain KRE1, active compounds read low): 0.796 (active)
normalized growth (S. cerevisiae deletion strains, locus YNR052C, strain pop2, active compounds read low): 0.136 (active)
normalized growth (S. cerevisiae deletion strains, locus YOL006C, strain TOP1, active compounds read low): 0.323 (active)
normalized growth (S. cerevisiae deletion strains, locus YOL012C, strain htz1): 0.17 (active)
normalized growth (S. cerevisiae deletion strains, locus YOL147C, strain pex11, active compounds read low): 0.445 (active)
normalized growth (S. cerevisiae deletion strains, locus YOR061W, strain CKA2, active compounds read low): 0.206 (active)
normalized growth (S. cerevisiae deletion strains, locus YOR069W, strain VPS5, active compounds read low): 0.859 (active)
normalized growth (S. cerevisiae deletion strains, locus YOR136W, strain idh2, active compounds read low): 0.734 (active)
normalized growth (S. cerevisiae deletion strains, locus YOR144C, strain elg1, active compounds read low): 0.813 (active)
normalized growth (S. cerevisiae deletion strains, locus YOR184W, strain ser1, active compounds read low): 0.522 (active)
normalized growth (S. cerevisiae deletion strains, locus YOR316C, strain cot1, active compounds read low): 0.794 (active)
normalized growth (S. cerevisiae deletion strains, locus YPR119W, strain clb2, active compounds read low): 0.774 (active)
normalized growth (S. cerevisiae deletion strains, locus YPR141C, strain kar3, active compounds read low): 0.977
normalized growth (S. cerevisiae deletion strains, locus YPR163C, strain tif3, active compounds read low): 0.0746 (active)
normalized growth (S. cerevisiae deletion strains, locus YPR167C, strain met16, active compounds read low): 0.633 (active)
normalized growth (S. cerevisiae deletion strains, strain wtn01, active compounds read low): 0.274 (active)
normalized growth (S. cerevisiae strains, strain wild type, active compounds read low): 0.358 (active)
